# High-throughput results as filed in PubChem BioAssay.
# DT40 TDP1 CPT – growth inhibition of DT40 Tdp1-/-;hTDP1 cells with camptothecin (screen for TDP1 inhibitors); chicken DT40 Tdp1-/-;hTDP1 cells + 20 nM CPT, ATP luminescence, 48 h; Potency, µM (series often up to 46.2 µM), without a hit: at the top dose activity change, negative = growth inhibition, hits mostly inhibitors; hit rate 12% among 420,000; note: nearly all actives have a fitted effect of over 55% in size
#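 Chicken DT40 Tdp1-/- cells stably complemented with human TDP1 were seeded at 400 cells/well in medium containing 20 nM camptothecin, exposed to pin-transferred compounds, and grown at 37 °C for at least 48 hr. Viability was read as ATP luminescence.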
# TDP1 inh – TDP1 (human) enzyme inhibition; Q9NUW8; Potency, µM (top dose mostly 130 µM), for inactives: at the highest dose activity change, negative = inhibition, most hits filed as inhibitors; recombinant TDP1, AlphaScreen DNA substrate cleavage; hit rate 0.28% among 350,000; note: nearly all actives have a fitted effect of over 40% in size
# Target sequence (Q9NUW8 whole entry, looked up): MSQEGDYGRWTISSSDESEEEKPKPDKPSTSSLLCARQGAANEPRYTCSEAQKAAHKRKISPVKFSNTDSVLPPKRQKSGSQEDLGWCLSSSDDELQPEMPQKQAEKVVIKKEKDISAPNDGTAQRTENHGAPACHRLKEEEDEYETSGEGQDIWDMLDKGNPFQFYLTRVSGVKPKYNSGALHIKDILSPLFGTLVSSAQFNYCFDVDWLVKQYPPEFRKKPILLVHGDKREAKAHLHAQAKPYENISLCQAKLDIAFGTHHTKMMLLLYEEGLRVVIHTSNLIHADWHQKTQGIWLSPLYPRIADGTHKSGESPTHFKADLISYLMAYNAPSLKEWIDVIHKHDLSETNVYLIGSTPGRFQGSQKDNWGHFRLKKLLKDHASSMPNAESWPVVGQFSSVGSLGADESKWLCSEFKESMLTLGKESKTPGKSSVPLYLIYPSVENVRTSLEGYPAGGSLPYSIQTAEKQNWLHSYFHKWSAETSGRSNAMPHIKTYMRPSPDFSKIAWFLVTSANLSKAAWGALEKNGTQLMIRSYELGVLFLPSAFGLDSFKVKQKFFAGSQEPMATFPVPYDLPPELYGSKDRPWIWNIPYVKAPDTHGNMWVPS
#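 E. coli-derived human Tdp1, 1 nM final. Cpd preinc 15 min RT; substrate 15 nM final, 5 min RT; AS bead mix 10 ug/ml final, 10 min RT. Signal loss = tyrosine-FITC cleavage. No-enzyme wells = max signal.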
# VP16 counter – counter-screen for ROR gamma inhibitors: Gal4-VP16 reporter. Potency, µM (highest dose often 53.6 µM), for inactives: at the top dose activity, negative = inhibition, hits mostly inhibitors. hit rate 3.5% among 310,000. Drosophila S2 Gal4-VP16 UAS-luciferase, luminescence, 20 h;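 note: Gal4-VP16 expression switched on by copper sulfate through the metallothionein promoter; nearly all actives have a fitted effect of over 50% in size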
# DT40 TDP1 no CPT – qHTS for Inhibitors of human tyrosyl-DNA phosphodiesterase 1 (TDP1): qHTS in cells in absence of CPT; DT40 Tdp1-/- hTDP1 cells, no CPT, ATP luminescence, 48 h; Potency, µM (doses to about 46.2 µM), for inactives: at the top dose activity change, negative = growth inhibition, hits mostly inhibitors; hit rate 15% among 420,000; note: nearly all actives have a fitted effect of over 55% in size
#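 Chicken DT40 Tdp1-/- cells complemented with human TDP1, screened without camptothecin (DMSO vehicle only), 400 cells/well. Compounds pin-transferred, cells incubated at 37 °C for at least 48 hr. Growth read as ATP-dependent luminescence (CellTiter-Glo, 30 min at RT).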
# RORg inh – inhibitors of mouse ROR gamma transcriptional activity; Drosophila S2 Gal4-RORgamma UAS-luciferase reporter, 20 h; Potency, µM (top dose mostly 53.6 µM), for the others: at the top dose activity change, negative = inhibition, hits mostly inhibitors; AID 2551; hit rate 5.4% among 310,000; P51450; note: nearly all actives have a fitted effect of over 60% in size
#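 Stable Schneider cell line, Gal4 DNA-binding domain fused to ROR gamma, UAS-luciferase. Cmpd 1 hr RT → CuSO4 700 uM final → 20 hr RT → luciferase reagent 10 min → luminescence.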
# The depositor's hits bear a star; ? = inconclusive; / = no result given; [ ] = another dose, or the depositor's remark. Rows were chosen to be rich in hits. Some 19% of all compounds tested hit in one or more screens of this group. Calls come from the whole dose curve; as a rule, active = well fitted curve in the direction sought with a large enough effect; inconclusive = small, poorly fitted or top-dose-only effect, or another doubt; inactive = no such curve, though single readings can be large; an effect the other way counts as inactive or inconclusive. % is set by controls: 0 for no effect and ±100 for the full control effect; potency is the fitted concentration of half-maximal effect.
SMILES,DT40 TDP1 CPT,TDP1 inh,VP16 counter,DT40 TDP1 no CPT,RORg inh
Cc1nc(N2CCN(C)CC2)c2c(C)c(C(=O)Nc3ccc(C)c(F)c3)sc2n1,16.4µM*,0.0%,?,?,-11.2%
COc1ccc(-c2noc(C3CCCN(C(=O)Nc4ccccc4)C3)n2)cc1 (configuration not stated),25.9µM*,2.8%,-11.6%,?,-10.3%
C#CCOCCOCCOCCNc1nc(N2CCOCC2)nc(N2CCN(C(=O)[C@H]([C@@H](C)CC)n3cc([C@@H](N)Cc4ccc(O)cc4)nn3)CC2)n1,-7.3%,7.7%,3.0%,-23.9%,7.0%
Brc1ccc2ncnc(NCc3ccccc3)c2c1,7.31µM*,2.0%,?,8.2µM*,?
O=c1ccc2cc(O)c(O)cc2o1,16.4µM*,0.0%,-17.4%,?,-18.6%
CCCCNC(=O)c1nc(C2CCN(S(=O)(=O)c3ccccc3C(F)(F)F)CC2)oc1-c1cccc(C(F)(F)F)c1,2.2%,/,/,-0.5%,/
COc1ccc(C2C=C(c3ccc(C)c(C)c3)Nc3ncnn32)c(OC)c1OC (configuration not stated),8.2µM*,3.7%,-1.6%,5.17µM*,?
COc1ccc(OC)c(C(C)NC(=O)c2ccco2)c1 (configuration not stated),23.1µM*,4.0%,-6.1%,?,-0.1%[10 µM]
CCC(C)NC(=O)c1nn(-c2ccc(C)cc2)c(=O)n(C)c1=O (configuration not stated),-6.1%,1.8%,/,-11.3%,/
O=C1c2ccccc2C(=O)N1CCc1nc(-c2ccc(Cl)cc2)no1,-6.7%,-1.0%,11.5%,2.9%,3.0%
COc1ccccc1N1CC=C(c2cccc([N+](=O)[O-])c2)NC1=O,2.8%,1.2%,7.3%,10.1%,24.5%
Cc1ccc(-c2noc(-c3ccccc3NC(=O)C3CC(=O)N(c4ccccc4C)C3)n2)cc1 (configuration not stated),18.4µM*,5.7%,/,23.1µM*,/
CCOc1cc(OCC)cc(C(=O)N2CCC[C@H]2C(=O)N2CCC[C@H]2C(=O)N(C)Cc2ccccc2)c1,5.6%,/,/,0.164µM*,/
COC(=O)c1cc(S(=O)(=O)N(C)C2CCCCC2)oc1C,13.6%,0.0%,-4.3%,-13.6%,-6.4%
COC(=O)c1cc2oc(C)cc2n1CC(=O)N(C)c1ccccc1,-0.2%,7.2%,-3.1%,-16.9%,-5.4%
O=C(N/N=C/c1ccco1)c1ccc(N2CCCC2=O)cc1,10.4%,/,27.0%,?,12.3%
Cc1ccc(S(=O)(=O)Nc2cccc3cccnc23)cc1,?,17.9%,1.78µM*,20.6µM*,1.12µM*
CS(=O)(=O)c1ccccc1C(=O)N(CCc1ccccc1)Cc1ccccc1,-18.6%,0.1%,-6.3%,-29.2%,20.3%
Cc1cc(C)nc(-n2nc(C)cc2Nc2ccccc2)n1,2.59µM*,9.1%,0.224µM*,5.17µM*,0.112µM*
CN(C)c1ccnc2c[cH-]cc12.[Fe].c1ccc(-[c-]2[c-](-c3ccccc3)[c-](-c3ccccc3)[c-](-c3ccccc3)[c-]2-c2ccccc2)cc1 (configuration not stated),5.17µM*,9.5%,1.2%,3.66µM*,-0.7%
CC(=O)Cn1ncc(N2CCCCC2)c(Cl)c1=O,-8.9%,2.7%,23.0%[10 µM],-9.3%,17.3%
NC(=O)c1ccc(-n2nnnc2Oc2ccccc2)cc1,11.5%,0.0%,18.9%,0.1%,-4.7%
CCc1ccc(C(N)=S)cc1,?,2.5%,-16.9%,?,11.2µM*
CCc1cccc2c(C(=O)CN3C(=O)NC4(CCCCC4)C3=O)c[nH]c12,5.8µM*,0.4%,/,5.8µM*,/
CC(C)(C)OC(=O)C[C@H]1C/C=C\C[C@H](CC(=O)N[C@H](CO)Cc2ccccc2)C(=O)N[C@H](C(C)(C)C)COC1=O,?,2.6%,/,?,/
SMILES,DT40 TDP1 CPT,TDP1 inh,VP16 counter,DT40 TDP1 no CPT,RORg inh
O=C1OC(c2cccc3c(F)cccc23)c2ccccc21 (configuration not stated),-19.6%,/,/,?,/
CCOc1ccc2nc(NC(=O)C3CCCN(S(=O)(=O)c4cccc5nonc45)C3)sc2c1 (configuration not stated),?,5.3%,4.6%,16.4µM*,43.0%
O=C(c1csnn1)N1CCC2(CCCN(C(c3ccccc3)c3ccccc3)C2)CC1,18.4µM*,/,0.5%,?,20.7%
O=C(Nc1nccs1)c1ccc(N2CCOCC2)c([N+](=O)[O-])c1,?,9.5%,?,20.6µM*,?
CSc1ccc(Cl)c(C(=O)OCC(=O)NCc2ccco2)c1,-13.2%,-4.2%,19.5%,-22.1%,23.3%
Cc1cccc(Nc2nc(N)nc(CN3CCN(c4ccccc4F)CC3)n2)c1,-25.5%,/,/,?,/
COc1ccc(-c2nn(-c3ccccc3)cc2/C=C2/SC(=S)N(CCC(=O)O)C2=O)cc1,-25.6%,/,-8.5%,?,0.2%
O=[N+]([O-])c1ccccc1S(=O)(=O)Nc1ccc(S(=O)(=O)Nc2nccs2)cc1,?,/,3.5%,16.4µM*,-1.7%
CCCCC[C@H](C)N1C[C@H](COCc2ccccc2)Oc2cc(N3CCC[C@H]3CO)ccc2S1(=O)=O,?,/,/,20.6µM*,/
Cc1cccc(OCCNc2nc3c(c(=O)n(C)c(=O)n3C)n2C)c1,16.4µM*,4.3%,-17.8%,16.4µM*,9.2%
COc1ccc(C(=O)/C=C/c2ccc(OCc3ccccc3)cc2)cc1CSCC(=O)O,3.2%,3.8%,16.3%,1.9%,26.7%
O=C(Nc1ccc(CN2CCOCC2)cc1)c1ccc(-c2ccc(Br)cc2)o1,16.4µM*,11.4%,-26.2%,18.4µM*,-37.8%
CC(=O)c1c2c3c(cccc3n(C)c1=O)C(=O)c1ccccc1-2,0.3%,/,6.7%,-6.3%,20.4%
COC(=O)NNC(=O)c1cccc(C)c1,-5.3%,5.2%,4.5%,-12.5%,-2.7%
COc1ccc(N=Cc2cc3c(cc2O)OC(N)=C(C#N)C3c2ccccc2)cc1 (configuration not stated),?,2.7%,?,20.6µM*,-11.8%
COc1ccc(C(=O)NC(=S)Nc2ccc(CN3CCOCC3)cc2)cc1,?,6.8%,?,?,11.2µM*
